In PubChem BioAssay (EPA / NIEHS):
The source made the active and inactive calls. How the source made its calls: active means hit-call score of the fitted dose curve at least 0.9, where 1 is the maximum; inactive means score below 0.9.

Assay: CCTE_Harrill_HTTr_Viability_DMEM_6hr: (Pilot) CCTE's 6-hour Cell Viability Assessment for the High-Throughput Transcriptomics (HTTr) Platform, in MCF-7 cells cultured in DMEM + 10% fetal bovine serum, Harrill Lab (AID 2283973)
Outline: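 Propidium iodide uptake imaged by high-content analysis after six hours of chemical treatment in an eight-concentration series. Cells: MCF-7 grown in DMEM with 10% fetal bovine serum; DMSO as baseline.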

Row | Compound | outcome
1 | O=S(=O)(O)C(F)(F)C(F)(F)C(F)(F)C(F)(F)C(F)(F)C(F)(F)C(F)(F)C(F)(F)F | inactive
2 | O=C(O)C(F)(F)C(F)(F)C(F)(F)C(F)(F)C(F)(F)C(F)(F)C(F)(F)F | inactive
3 | CCCN(CCOc1c(Cl)cc(Cl)cc1Cl)C(=O)n1ccnc1 | inactive

Assay: CCTE_Harrill_HTTr_Viability_DMEM_12hr: (Pilot) CCTE's 12-hour Cell Viability Assessment for the High-Throughput Transcriptomics (HTTr) Platform, in MCF-7 cells cultured in DMEM + 10% fetal bovine serum, Harrill Lab (AID 2283974)
Outline: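 Propidium iodide dye exclusion imaged by high-content microscopy after 12 h chemical exposure (eight concentrations) of MCF-7 cells grown in DMEM plus 10% FBS; values fitted in both directions relative to DMSO.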

Row | Compound | outcome
4 | O=S(=O)(O)C(F)(F)C(F)(F)C(F)(F)C(F)(F)C(F)(F)C(F)(F)C(F)(F)C(F)(F)F | inactive
5 | O=C(O)C(F)(F)C(F)(F)C(F)(F)C(F)(F)C(F)(F)C(F)(F)C(F)(F)F | inactive
6 | CCCN(CCOc1c(Cl)cc(Cl)cc1Cl)C(=O)n1ccnc1 | inactive

Assay: CCTE_Harrill_HTTr_Viability_DMEM_24hr: (Pilot) CCTE's 24-hour Cell Viability Assessment for the High-Throughput Transcriptomics (HTTr) Platform, in MCF-7 cells cultured in DMEM + 10% fetal bovine serum, Harrill Lab (AID 2283975)
Outline: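 Pilot study: propidium iodide dye exclusion, imaged by high content microscopy, after 24 h compound exposure (eight concentrations) in MCF-7 cultured in DMEM + 10% fetal bovine serum; DMSO served as negative control and baseline.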

Row | Compound | outcome
7 | O=S(=O)(O)C(F)(F)C(F)(F)C(F)(F)C(F)(F)C(F)(F)C(F)(F)C(F)(F)C(F)(F)F | inactive
8 | O=C(O)C(F)(F)C(F)(F)C(F)(F)C(F)(F)C(F)(F)C(F)(F)C(F)(F)F | inactive
9 | CCCN(CCOc1c(Cl)cc(Cl)cc1Cl)C(=O)n1ccnc1 | inactive

Assay: CCTE_Harrill_HTTr_Viability_PRF_DMEM_6hr: (Pilot) CCTE's 6-hour Cell Viability Assessment for the High-Throughput Transcriptomics (HTTr) Platform, in MCF-7 cells cultured phenol red-free DMEM + 10% charcoal-stripped fetal bovine serum, Harrill Lab (AID 2283976)
Description: This is a cell-based assay that evaluates cell viability using high content imaging to evaluate membrane integrity using propidium iodide dye exclusion in a 384 well format.One of seven assay components measured from the CCTE_Harrill_HTTr_Viability assay. This was part of a pilot experiment. This is a cell-based assay that evaluates cell viability in MCF-7 cells cultured in phenol red-free DMEM + 10% charcoal-stripped fetal bovine serum. High content imaging is used to evaluate membrane integrity using propidium iodide dye exclusion. Measurements are taken at 6 hours after chemical dosing in 384-well format.The assay component endpoint CCTE_Harrill_HTTr_Viability_PRF_DMEM_6hr was analyzed with bidirectional fitting relation to DMSO as the negative control and baseline of activity. Using a type of viability reporter to understand changes in cytotoxicity, gain-of-signal activity can be used to evaluate membrane integrity using propidium iodide dye exclusion. To generalize the intended target to other relatable targets, this assay endpoint is annotated to cell cycle, where the subfamily is cytotoxicity.
Chemicals were tested in MCF7 cells in an eight point dilution series with a six hour exposure duration.

Row | Compound | outcome
10 | O=S(=O)(O)C(F)(F)C(F)(F)C(F)(F)C(F)(F)C(F)(F)C(F)(F)C(F)(F)C(F)(F)F | inactive
11 | O=C(O)C(F)(F)C(F)(F)C(F)(F)C(F)(F)C(F)(F)C(F)(F)C(F)(F)F | inactive
12 | CCCN(CCOc1c(Cl)cc(Cl)cc1Cl)C(=O)n1ccnc1 | inactive

Assay: CCTE_Harrill_HTTr_Viability_PRF_DMEM_12hr: (Pilot) CCTE's 12-hour Cell Viability Assessment for the High-Throughput Transcriptomics (HTTr) Platform, in MCF-7 cells cultured in phenol red-free DMEM + 10% charcoal-stripped fetal bovine serum, Harrill Lab (AID 2283977)
Outline: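 Membrane integrity was scored via propidium iodide dye exclusion imaging, fitted in both directions relative to DMSO. Compounds ran as eight-point dilutions for 12 hours on MCF-7 grown in phenol red-free DMEM plus 10% charcoal-stripped serum.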

Row | Compound | outcome
13 | O=S(=O)(O)C(F)(F)C(F)(F)C(F)(F)C(F)(F)C(F)(F)C(F)(F)C(F)(F)C(F)(F)F | inactive
14 | O=C(O)C(F)(F)C(F)(F)C(F)(F)C(F)(F)C(F)(F)C(F)(F)C(F)(F)F | inactive
15 | CCCN(CCOc1c(Cl)cc(Cl)cc1Cl)C(=O)n1ccnc1 | inactive
